Calls of active or inactive are those of the source. Rule for the calls: active = hit-call score of the fitted dose curve at least 0.9, where 1 is the maximum; inactive = score below 0.9.
read-out: Ezrin (EZR), EZR (gene 7430); assay: LTEA_HepaRG_EZR: Life Technologies and Expression Analysis (LTEA) Assay for Ezrin (EZR) using HepaRG (AID 2283491); settings: mRNA level, 48 h; actives raise or lower the signal
How it was run: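 HepaRG, 48 h chemical exposure, 8-pt half-log series from 100 uM, 0.5% DMSO vehicle, duplicates. Read-out: EZR mRNA by TaqMan qRT-PCR (Fluidigm array), housekeeping-normalized; bidirectional curve fit vs DMSO baseline.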

outcome, inactive:
COC(=O)CCCC(=O)OC, O=C(O)CN(CC(=O)O)CC(=O)O, CCc1nc(N)nc(N)c1-c1ccc(Cl)cc1, CC(C)c1cccc(C(C)C)c1NC(=O)NS(=O)(=O)c1cc(C(C)(C)O)co1, Oc1ccc(O)cc1, NC=O, CC(=O)S[C@H](C(=O)N[C@H]1Cc2ccccc2[C@H]2CCC[C@@H](C(=O)O)N2C1=O)C(C)C, CC(=O)CC(c1ccccc1)c1c(O)c2ccccc2oc1=O (stereo not given), NCCOCCOCCN, O=C(O)c1[nH]n(-c2ccc(S(=O)(=O)O)cc2)c(=O)c1N=Nc1ccc(S(=O)(=O)O)cc1, CCc1cc(C2=C(C(=O)O)N(c3ccccc3C(F)(F)F)S(=O)(=O)c3ccccc32)cc2c1OCO2, CCCCCCCCCC[N+](C)(C)[O-], CN(C)CCCN1c2ccccc2Sc2ccc(Cl)cc21, CSc1ccc(Oc2ccc(S(N)(=O)=O)cc2CN(C)C)cc1C, CCCCOC(=O)CCCCC(=O)OCCCC, COc1ccc(C(=O)Nc2nc3ccccc3c(NCc3ccccc3)c2C#N)cc1, CN(C)C(=O)NC1(c2ccccc2)CCN(CC[C@@]2(c3ccc(F)c(F)c3)CN(C(=O)c3ccccc3)CCO2)CC1, Cc1cc(Cc2ccc(N)c(C)c2)ccc1N, Cc1cc(SC2=C(O)C[C@@](CCc3ccc(N)cc3)(C(C)C)OC2=O)c(C(C)(C)C)cc1CO, CCCCCCC(C=O)=Cc1ccccc1

— PubChem BioAssay (EPA / NIEHS)
